nsP2pro primary: blocks chikungunya virus nsP2 protease peptide cleavage; Q8JUX6; FRET peptide cleavage, nsP2pro, fluorescence 1 h; Potency, µM (series often up to 24.9 µM), inactives show at the top dose activity change, negative = inhibition, most hits filed as inhibitors; hit rate 1.1% among 31,000; further: nearly all actives have a fitted effect of over 60% in size
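Enzyme 150 nM, substrate 2.5 uM (both final); Tris-HCl 10 mM pH 8.0 + 0.01% Tween 20; cpd up to 25 uM, 7 pts; 15 min preinc., 1 h RT; fluorescence ex 525/em 598.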
nsP2 cell sec: secondary cell-based test for CHIKV nsP2 protease inhibitors | shares compounds with nsP2pro primary | cell-based CHIKV nsP2 protease reporter assay | Potency, µM (titrated, usually from 51.1 µM), for the others: at the highest dose activity change, negative = inhibition, hits mostly inhibitors | hit rate 10% among 450 | AID 1964100; further: nearly all actives have a fitted effect of over 70% in size
CHIKV NSP2 FL: inhibits full-length CHIKV NSP2 enzyme. shares compounds with nsP2pro primary. Full-length CHIKV NSP2 protease enzymatic counterscreen. Potency, µM (highest dose often 50.7 µM), for the others: top-dose activity change, negative = inhibition, most hits filed as inhibitors. hit rate 39% among 410. AID 1964101; further: nearly all actives have a fitted effect of over 65% in size
Furin counter: selectivity counter-screen for CHIKV nsP2 protease inhibitors: human furin; shares compounds with nsP2pro primary; Recombinant human furin enzymatic counterscreen, fluorogenic substrate; Potency, µM (highest dose often 50.6 µM), without a hit: top-dose activity change, negative = inhibition, usual class: inhibitors; hit rate 6% among 410; AID 1964102
Target sequence (P09958 whole entry, looked up): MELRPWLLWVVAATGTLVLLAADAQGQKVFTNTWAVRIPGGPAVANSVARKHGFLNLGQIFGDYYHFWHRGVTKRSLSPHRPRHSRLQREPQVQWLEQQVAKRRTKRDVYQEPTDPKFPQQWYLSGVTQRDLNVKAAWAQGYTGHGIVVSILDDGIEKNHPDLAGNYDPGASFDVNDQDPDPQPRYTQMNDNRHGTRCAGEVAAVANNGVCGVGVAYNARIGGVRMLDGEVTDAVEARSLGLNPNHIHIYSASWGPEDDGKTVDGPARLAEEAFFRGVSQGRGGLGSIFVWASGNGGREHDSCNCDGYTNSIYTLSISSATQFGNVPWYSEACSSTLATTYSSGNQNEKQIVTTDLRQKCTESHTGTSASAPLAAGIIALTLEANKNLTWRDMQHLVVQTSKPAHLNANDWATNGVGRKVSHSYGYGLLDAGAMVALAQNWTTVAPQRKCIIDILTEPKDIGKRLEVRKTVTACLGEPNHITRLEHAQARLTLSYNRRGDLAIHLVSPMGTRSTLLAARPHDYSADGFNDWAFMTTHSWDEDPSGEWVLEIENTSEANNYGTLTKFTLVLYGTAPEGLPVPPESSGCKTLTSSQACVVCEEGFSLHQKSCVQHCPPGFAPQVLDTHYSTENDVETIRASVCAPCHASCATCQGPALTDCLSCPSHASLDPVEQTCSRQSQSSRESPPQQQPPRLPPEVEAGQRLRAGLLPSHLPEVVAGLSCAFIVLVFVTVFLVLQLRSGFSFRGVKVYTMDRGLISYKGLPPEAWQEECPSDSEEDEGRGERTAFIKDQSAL
nsP2 NS23 pep: blocks CHIKV nsP2 protease cleavage of endogenous NS2/3 peptide; shares compounds with nsP2pro primary; Purified CHIKV nsP2 protease, endogenous NS2/3 peptide cleavage; Potency, µM (titrated, usually from 51 µM), for inactives: at the top dose activity change, negative = inhibition, most hits filed as inhibitors; hit rate 34% among 410; further: nearly all actives have a fitted effect of over 55% in size
Papain counter: selectivity counter-screen for CHIKV nsP2 protease inhibitors: papain; hit rate 5% among 410; purified papain protease activity, enzymatic inhibition; shares compounds with nsP2pro primary; Potency, µM (doses to about 51 µM), for the others: at the top dose activity change, negative = inhibition, most hits filed as inhibitors
nsP2pro conf qHTS: CHIKV nsP2 protease inhibition, confirmatory qHTS | CHIKV nsP2 protease enzymatic activity, qHTS | shares compounds with nsP2pro primary | Potency, µM (top dose mostly 25.5 µM), inactives show at the highest dose activity change, negative = inhibition, actives largely listed as inhibitors | hit rate 43% among 410 | AID 1964105; further: nearly all actives have a fitted effect of over 75% in size
HCV NS3 counter: selectivity counter-screen for CHIKV nsP2 protease inhibitors: HCV NS3/4A. shares compounds with nsP2pro primary. HCV NS3/4A protease biochemical counterscreen. Potency, µM (top dose mostly 50.9 µM), actives largely listed as inhibitors. hit rate 20% among 410; further: nearly all actives have a fitted effect of over 55% in size
Starred values were filed as active, the others as inactive; i = inactive; ? = inconclusive; ! = a repeat was not active; [ ] = remark or other dose. Only a selection was taken, and hits are over-represented in it overall. The call rests on the fitted dose curve. On the % scale 0 is the no-effect control and ±100 the full control effect; potency means the concentration at half of the fitted maximal effect.

SMILES	nsP2pro primary	others
CC(C)=CCC/C(C)=C/CC/C(C)=C/COC1OC(COC2OCC(OC3OCC(O)C(O)C3O)C(O)C2O)C(O)C(OC2OC(C)C(OC3OC(C)C(OC4OCC(OC5OC(C)C(O)C(O)C5O)C(O)C4O)C(O)C3O)C(O)C2O)C1O (stereo unspecified)	-4%[5.1 µM]
OC[C@H]1O[C@H](O)[C@H](O)[C@@H](O)[C@@H]1O	-11%
Cc1ccc(-c2cc(C(=O)Nc3ccc(-c4nn[nH]n4)cc3)c3ccccc3n2)cc1C	i
COCC1CN(C2CCC2)CC12CCN(C(=O)NCCc1ccccc1)CC2 (stereo unspecified)	-2%
C=CCc1cc(OC)c(OC(C)C(O)c2ccc(O)c(OC)c2)c(OC)c1 (stereo unspecified)	-1%
COc1ccc2c(O[C@H]3CC4C(=O)N(C)CCCC/C=C\[C@@H]5C[C@@]5(C(=O)NS(=O)(=O)C5CC5)NC(=O)[C@@H]4C3)cc(-c3nc(C(C)C)cs3)nc2c1C (stereo partly specified)	73%
C[C@H]1CN(C(=O)CC#N)[C@]12CCN(c1ncnc3[nH]ccc13)C2	-5%
Cc1cc(C)nc(NC(=S)N2CCN(c3cncnc3)CC2)c1	3%
Cc1nn(C)cc1S(=O)(=O)NC(=O)c1ccc(-n2ccc(OCC(C)(C)C(F)(F)F)n2)nc1N1C[C@@H](C)CC1(C)C	-8%
C#CCOc1cc(C2=Nn3c(nnc3-c3cccc(OCC(C)=O)c3)SC2)ccc1OC	i
CCOc1ccc(CCNC(C)=O)cc1OCC	i
OC[C@H]1O[C@@H](Oc2c(O)cc(O)cc2/C=C/c2ccc(O)cc2)[C@H](O)[C@@H](O)[C@@H]1O	12%
N#Cc1ccc(-c2nc(NCc3ccc(-c4ccnc(C(F)(F)F)c4)cc3)c3ccccc3n2)cc1	-6%
Cc1ccc(Cl)cc1N1CCN(CCNC(=O)Nc2ccc(Cl)cc2)CC1	-13%
CSCC[C@H](NC(=O)[C@H](CCSC)NC(=O)CNC(=O)[C@H](Cc1ccc(O)cc1)NC(=O)[C@H](Cc1ccccc1)NC(=O)[C@H](CCCN=C(N)N)NC(=O)[C@H](CC(=O)O)NC(=O)[C@@H]1CCCN1C(=O)[C@H](CC(=O)O)NC(=O)[C@@H]1CCCN1C(=O)[C@@H]1CCCN1C(=O)[C@@H](N)CC(=O)O)C(N)=O	-7%[10 µM]
Cc1cccc(N2CCN(c3ccc(NC(=O)c4ccccc4)cc3C(=O)O)CC2C)c1 (stereo unspecified)	?	nsP2 cell sec=9%;CHIKV NSP2 FL=6.5µM*;Furin counter=?;nsP2 NS23 pep=16µM*;Papain counter=21%;nsP2pro conf qHTS=8µM*;HCV NS3 counter=3.7µM*
O=C1Nc2ccccc2/C1=C/c1cccc(C(=O)O)c1	i
O=C(c1cc(-c2ccco2)[nH]n1)N1CCC(n2cnc3ccccc32)C1 (stereo unspecified)	0.71µM*	nsP2 cell sec=?;CHIKV NSP2 FL=7.3µM*;Furin counter=-8%;nsP2 NS23 pep=?;Papain counter=-3%;nsP2pro conf qHTS=?;HCV NS3 counter=3.3µM*
Cc1ccc(NC(=O)CN2C(=O)N/C(=C\c3cccn3-c3ccc(C(=O)NC#N)cc3)C2=O)cc1	i
CS(=O)(=O)c1ccc([C@@H](CC2CCCC2)C(=O)Nc2cnccn2)cc1Cl	-4%
CCOc1cc(S(=O)(=O)n2ccnc2C(C)C)ccc1Cl	8.9µM*	nsP2 cell sec=-2%;CHIKV NSP2 FL=16µM*;Furin counter=-5%;nsP2 NS23 pep=?;Papain counter=-6%;nsP2pro conf qHTS=?;HCV NS3 counter=9.2µM*
CN1CCc2cccc3c2[C@H]1Cc1ccc(O)c(O)c1-3	3.1µM*	nsP2 cell sec=?;CHIKV NSP2 FL=26µM*;Furin counter=23µM*;nsP2 NS23 pep=16µM*;Papain counter=14%;nsP2pro conf qHTS=5µM*;HCV NS3 counter=i
CCCS(=O)(=O)Nc1ccc(=O)n2c1[C@@H]1C[C@@H](CN(C(=O)c3ccc(F)cc3)C1)C2	-1%[39.2 µM]
O=C1CCCC2=C1C(c1c(Cl)cccc1Cl)N=C(Nc1nc3ccccc3o1)N2 (stereo unspecified)	i
Cc1cn([C@H]2O[C@@H](CO)[C@H](O)[C@H]2F)c(=O)[nH]c1=O	-15%
SMILES	nsP2pro primary	others
CC1=CC(=O)[C@@]2(C(C)C)C[C@@H]12	31%
COCc1nnc(C2CC3(CCN(C(=O)c4cccc(C)c4)CC3)CN2C)o1 (stereo unspecified)	3%
Cc1ccc(S(=O)(=O)c2ccc([N+](=O)[O-])o2)cc1	0.56µM*	nsP2 cell sec=?;CHIKV NSP2 FL=1.5µM*;Furin counter=-11%;nsP2 NS23 pep=4.6µM*;Papain counter=?;nsP2pro conf qHTS=0.56µM*;HCV NS3 counter=i
O=C(Nc1ccc(OC(F)(F)F)cc1)c1cc(-c2ccc(Cl)cc2)on1	-15%
CC(=O)Nc1sc2cnccc2c1-c1nc2ccccc2s1	-6%
Cc1ccc(S(=O)(=O)c2ccc([N+](=O)[O-])cn2)cc1	0.35µM*	nsP2 cell sec=2.1µM*;CHIKV NSP2 FL=1.5µM*;Furin counter=12µM*;nsP2 NS23 pep=1.8µM*;Papain counter=-15%;nsP2pro conf qHTS=0.56µM*;HCV NS3 counter=2.9µM*
O=C(Nc1ccccc1)Nc1ccc2n(c1=O)C[C@H]1C[C@@H]2CN(C(=O)c2ccccc2)C1	-19%[39.2 µM]
Cc1c(P(=S)(c2ccccc2)c2ccccc2)[n+]2ccccc2n1CCCCCc1ccccc1	1%
OCc1ccc(-c2ccc(-c3ccc(CO)s3)o2)s1	2.2µM*	nsP2 cell sec=-4%[17.6 µM];CHIKV NSP2 FL=4µM*;Furin counter=?;nsP2 NS23 pep=?;Papain counter=i;nsP2pro conf qHTS=3.1µM*;HCV NS3 counter=i
Cc1cc(C=CC#N)cc(C)c1Nc1nc(Nc2ccc3c(c2)OCO3)c2[nH]cnc2n1	2%
CC(C)CC(=O)N1CC(=O)Nc2ccc(F)cc2C1c1ccccc1 (stereo unspecified)	-28%
COC(=O)c1c(NC(=O)CCCOc2cccc(C)c2)sc2c1CCC(C)C2 (stereo unspecified)	-20%
O=C(Nc1cnc(N2CCN(c3ccccc3)CC2)c(C(=O)O)c1)c1cccs1	2.5µM*	nsP2 cell sec=-1%;CHIKV NSP2 FL=2.1µM*;Furin counter=?;nsP2 NS23 pep=6.5µM*;Papain counter=-12%;nsP2pro conf qHTS=5.7µM*;HCV NS3 counter=2.9µM*
Cc1ccc(NC(=O)N2C[C@@H]3C[C@H](C2)c2c(-c4cccs4)ccc(=O)n2C3)cc1	-2%[39.2 µM]
Cc1ccnc(NC(=S)N2CCN(c3ccc(C(F)(F)F)cc3[N+](=O)[O-])CC2)c1	-8%
CCOc1ccc(CNc2ccc(-c3nc4ccccc4[nH]3)cc2)cc1	0%
O=c1[nH]c(-c2ccc(C(F)(F)F)cc2)nc2c1CSCC2	?	nsP2 cell sec=12%;CHIKV NSP2 FL=-10%;Furin counter=0%;nsP2 NS23 pep=-1%;Papain counter=-1%;nsP2pro conf qHTS=-9%;HCV NS3 counter=i
CN(C)C1(CNC(=O)c2ccc(OC3CCN(C(=O)C4CC4)CC3)cc2)CCCCC1	?	nsP2 cell sec=-10%;CHIKV NSP2 FL=4%;Furin counter=-1%;nsP2 NS23 pep=?;Papain counter=-2%;nsP2pro conf qHTS=16%;HCV NS3 counter=i

Screens (PubChem BioAssay)
